Inconclusive results are not listed. Calls of active or inactive are those of the source. Unless noted, calls come from the whole dose curve; as a rule, active = well fitted curve in the direction sought with a large enough effect in the repeat runs; inconclusive = weak or mixed curves; inactive = no such curve, though single readings can be large; an effect the other way counts as inactive or inconclusive.
Legend:
[1] = qHTS assay to identify small molecule antagonists of the estrogen receptor alpha (ER-alpha) signaling pathway using the BG1 cell line in the presence of 0.1 nM 17-beta-estradiol - cell viability counter screen (AID 1259241); note: nearly all actives have a fitted effect of over 40% in size
How it was run: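 The cell line endogenously expresses full-length ER-alpha and carries four EREs driving luciferase. Cells are cultured 5 days hormone-free, treated 22 hr with compounds and 0.1 nM estradiol, then viability is read by fluorescence.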

[2] = qHTS assay to identify small molecule antagonists of the androgen receptor (AR) signaling pathway using the MDA cell line in the presence of 0.5 nM R1881 - cell viability counter screen (AID 1259242); note: nearly all actives have a fitted effect of over 45% in size
How it was run: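 Live-cell protease fluorescence, CellTiter-Fluor, 30 min at 37C. Cells: MDA-kb2, 3,000/well, preincubated 5 hr. Compounds plus 0.5 nM R1881 final, 16 hr, 37C, 0% CO2.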

[3] = target: Androgen receptor (Homo sapiens) (UniProt P10275); test: qHTS assay to identify small molecule antagonists of the androgen receptor (AR) signaling pathway using the MDA cell line in the presence of 0.5 nM R1881 (AID 1259243); note: nearly all actives have a fitted effect of over 50% in size; note: potency is the fitted concentration of half-maximal effect
Sequence of Androgen receptor (Homo sapiens) (P10275 whole entry, looked up): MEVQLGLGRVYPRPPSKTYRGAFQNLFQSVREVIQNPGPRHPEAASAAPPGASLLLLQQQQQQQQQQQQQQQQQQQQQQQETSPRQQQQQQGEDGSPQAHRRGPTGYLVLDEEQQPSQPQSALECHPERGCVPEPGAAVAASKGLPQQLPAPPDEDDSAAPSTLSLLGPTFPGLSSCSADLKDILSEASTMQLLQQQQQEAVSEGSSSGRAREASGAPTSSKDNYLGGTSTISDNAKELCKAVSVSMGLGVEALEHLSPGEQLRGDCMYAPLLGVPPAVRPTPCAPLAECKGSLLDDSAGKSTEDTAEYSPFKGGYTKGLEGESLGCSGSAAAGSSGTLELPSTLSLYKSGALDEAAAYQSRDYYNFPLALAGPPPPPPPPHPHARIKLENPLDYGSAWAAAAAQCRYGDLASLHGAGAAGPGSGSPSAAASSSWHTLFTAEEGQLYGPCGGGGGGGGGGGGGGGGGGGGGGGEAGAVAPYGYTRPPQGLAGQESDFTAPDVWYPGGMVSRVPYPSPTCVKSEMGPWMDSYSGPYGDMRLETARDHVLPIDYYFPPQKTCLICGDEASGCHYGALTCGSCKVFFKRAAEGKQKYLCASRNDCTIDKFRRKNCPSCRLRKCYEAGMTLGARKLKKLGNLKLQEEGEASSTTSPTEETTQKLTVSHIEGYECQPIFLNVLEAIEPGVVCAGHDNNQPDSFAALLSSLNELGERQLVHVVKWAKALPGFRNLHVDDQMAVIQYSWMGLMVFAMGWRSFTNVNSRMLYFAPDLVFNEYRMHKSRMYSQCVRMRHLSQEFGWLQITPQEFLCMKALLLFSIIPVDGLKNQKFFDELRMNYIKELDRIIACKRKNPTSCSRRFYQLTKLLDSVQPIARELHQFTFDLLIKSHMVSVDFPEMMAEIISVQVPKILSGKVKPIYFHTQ
How it was run: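 MDA-kb2, MMTV-luc (AR/GR elements); 3,000 cells/well; cpd + 0.5 nM R1881 final; 16 hr 37C, 0% CO2; ONE-Glo 30 min RT; luminescence.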

[4] = target: Estrogen receptor (Homo sapiens) (UniProt P03372); test: qHTS assay to identify small molecule antagonists of the estrogen receptor alpha (ER-alpha) signaling pathway using the BG1 cell line in the presence of 0.1 nM 17-beta-estradiol (AID 1259244); note: nearly all actives have a fitted effect of over 50% in size
Sequence of Estrogen receptor (Homo sapiens) (P03372 whole entry, looked up): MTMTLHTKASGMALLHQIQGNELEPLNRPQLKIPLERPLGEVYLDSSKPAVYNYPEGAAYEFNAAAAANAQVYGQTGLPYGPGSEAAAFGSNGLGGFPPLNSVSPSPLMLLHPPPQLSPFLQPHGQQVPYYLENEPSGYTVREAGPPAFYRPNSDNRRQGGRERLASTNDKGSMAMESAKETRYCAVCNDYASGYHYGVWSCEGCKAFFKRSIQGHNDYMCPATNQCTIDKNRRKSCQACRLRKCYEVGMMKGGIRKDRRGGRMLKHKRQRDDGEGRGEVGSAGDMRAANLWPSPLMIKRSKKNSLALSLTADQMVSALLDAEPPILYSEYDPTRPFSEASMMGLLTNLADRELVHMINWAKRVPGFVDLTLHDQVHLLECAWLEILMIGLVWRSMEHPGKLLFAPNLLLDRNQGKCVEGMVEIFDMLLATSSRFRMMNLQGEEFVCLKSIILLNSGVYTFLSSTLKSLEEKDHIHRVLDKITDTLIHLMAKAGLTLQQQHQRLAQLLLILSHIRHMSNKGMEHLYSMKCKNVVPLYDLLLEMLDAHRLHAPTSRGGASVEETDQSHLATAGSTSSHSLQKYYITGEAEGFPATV
How it was run: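 Luminescence after ONE-Glo (30 min, room temperature) measured ERE-luciferase activity in VM7Luc4E2 cells treated 22 h with compound and 0.1 nM final 17beta-estradiol as stimulator.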

[5] = qHTS assay to identify small molecule HDAC inhibitors (AID 1259364); note: potency is the fitted concentration of half-maximal effect;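 note: wild-type HCT-116 cells with endogenous class I/II HDAC activity; nearly all actives have a fitted effect of over 45% in size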
How it was run: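 HCT-116 (wild type), 1,500 cells/well, overnight; compound 2 hr 37C 5% CO2; HDAC-Glo I/II reagent 30 min RT; luminescence readout.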

[6] = qHTS assay to identify small molecule HDAC inhibitors - cell viability counter screen (AID 1259365); note: series mostly up to about 92 µM; nearly all actives have a fitted effect of over 50% in size
How it was run: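 Viability readout: CellTiter-Glo luminescence. Wild-type HCT-116 cells, 2hr compound treatment following overnight attachment at 37 C.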

[7] = qHTS assay to identify small molecule agonists of the sonic hedgehog signaling (Shh) pathway - cell viability counter screen (AID 1259366); note: nearly all actives have a fitted effect of over 50% in size
How it was run: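 Viability measured fluorometrically (CellTiter-Fluor, 1hr, 37C) in 3T3 Gli1-Luc reporter cells after 23hr compound exposure within a 24hr incubation at 37C/5% CO2.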

[8] = qHTS assay to identify small molecule antagonists of the sonic hedgehog signaling (Shh) pathway - cell viability counter screen (AID 1259367); note: nearly all actives have a fitted effect of over 55% in size
How it was run: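 Fluorescence read-out (CellTiter-Fluor, 1 hr at 37C) taken after 23 hr compound treatment of 3T3 Gli1-Luc cells stimulated with conditioned medium. Cells were seeded at 2,000 per well and pre-incubated 4 hr.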

[9] = qHTS assay to identify small molecule agonists of the sonic hedgehog signaling (Shh) pathway (AID 1259368; calls by dose curve;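 note: NIH/3T3-derived 3T3Gli1-Luc cells carrying a stable Gli1-driven firefly luciferase reporter; series mostly up to about 92 µM; nearly all actives have a fitted effect of over 15% in size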)
How it was run: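 Read-out: firefly luciferase luminescence from a Gli1 response element reporter stably integrated in NIH/3T3-derived 3T3Gli1-Luc cells, measured 30 min at room temperature after reagent addition. Compound exposure lasted 24 hr at 37 C, 5% CO2.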

[10] = qHTS assay to identify small molecule antagonists of the sonic hedgehog signaling (Shh) pathway (AID 1259369; calls by dose curve; note: nearly all actives have a fitted effect of over 45% in size; note: potency is the fitted concentration of half-maximal effect)
How it was run: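 Luminescence readout: firefly Luc under Gli1 response element in 3T3Gli1-Luc cells (NIH/3T3 clone). Antagonist mode, stimulation by conditioned medium; compound exposure 24hr at 37 C, 5% CO2.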

[11] = qHTS assay to identify small molecule agonists of the androgen receptor (AR) signaling pathway in the presence of an antagonist - cell viability counter screen (AID 1259379);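 note: MDA-kb2 human breast cancer cells carrying an MMTV luciferase reporter; series mostly up to about 92 µM; nearly all actives have a fitted effect of over 25% in size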
How it was run: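 Viability counter screen: CellTiter-Fluor fluorescence, measured in the same wells as the luciferase read-out. MDA-kb2 cells, 3,000/well, with nilutamide at 3.0uM final and compounds at 15 concentrations, 16 hr at 37C, 0% CO2.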

[12] = qHTS assay to identify small molecule agonists of the estrogen receptor beta (ER-beta) signaling pathway - cell viability counter screen (AID 1259380); note: nearly all actives have a fitted effect of over 30% in size; note: potency is the fitted concentration of half-maximal effect
How it was run: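 Luminescence read-out (CellTiter-Glo, 30 min, room temp) taken in the same wells as the beta-lactamase reporter assay; ER-beta-UAS-bla HEK293T cells exposed to DMSO-dissolved compounds for 16 hr at 37C in 2% charcoal-stripped FBS medium.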

[13] = target: Androgen receptor (Homo sapiens) (UniProt P10275); test: qHTS assay to identify small molecule agonists of the androgen receptor (AR) signaling pathway in the presence of an antagonist (AID 1259381; calls by dose curve; note: nearly all actives have a fitted effect of over 15% in size)
How it was run: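 Luciferase read-out (ONE-Glo, 30min room temperature) in MDA-kb2 MMTV-reporter cells; agonist mode run in presence of AR antagonist nilutamide, 3.0uM final. Compounds tested as 15-point series, 16hr exposure at 37C, 0% CO2.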

[14] = target: Estrogen receptor beta (Homo sapiens) (UniProt Q92731); test: qHTS assay to identify small molecule agonists of the estrogen receptor beta (ER-beta) signaling pathway (AID 1259377; active = well fitted activation curve with a large enough effect in the signal ratio in the repeat runs, not every such curve was filed as active; the % refers to the signal ratio)
Sequence of Estrogen receptor beta (Homo sapiens) (Q92731 whole entry, looked up): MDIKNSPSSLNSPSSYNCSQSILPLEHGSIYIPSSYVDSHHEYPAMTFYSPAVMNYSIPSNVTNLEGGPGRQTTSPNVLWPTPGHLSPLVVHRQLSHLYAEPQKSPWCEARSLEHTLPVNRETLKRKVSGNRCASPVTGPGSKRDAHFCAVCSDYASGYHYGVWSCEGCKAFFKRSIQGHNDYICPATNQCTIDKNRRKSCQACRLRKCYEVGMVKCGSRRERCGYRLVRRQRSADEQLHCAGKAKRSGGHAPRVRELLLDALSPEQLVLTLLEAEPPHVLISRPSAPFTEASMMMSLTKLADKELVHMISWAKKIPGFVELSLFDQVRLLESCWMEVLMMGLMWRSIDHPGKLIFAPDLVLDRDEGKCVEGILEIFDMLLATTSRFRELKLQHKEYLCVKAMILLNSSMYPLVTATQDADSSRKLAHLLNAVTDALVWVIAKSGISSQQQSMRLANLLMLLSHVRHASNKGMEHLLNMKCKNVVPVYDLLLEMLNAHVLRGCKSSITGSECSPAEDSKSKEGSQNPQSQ
How it was run: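 A UAS-controlled beta-lactamase reporter in ER-beta-UAS-bla HEK293T cells reports receptor activation. Compounds act for 16 hr at 37C in 2% charcoal-stripped serum, and a FRET substrate is read by fluorescence after 2 hours.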

[15] = target: Estrogen receptor beta (Homo sapiens) (UniProt Q92731); test: qHTS assay to identify small molecule antagonists of the estrogen receptor beta (ER-beta) signaling pathway (AID 1259378; active = well fitted inhibition curve with a large enough effect in the signal ratio in the repeat runs, not every such curve was filed as active; the % refers to the signal ratio)
How it was run: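 ER-beta-UAS-bla HEK293T cells in 2% charcoal-stripped FBS medium treated with compound plus 1nM final 17-beta-estradiol for 16 hr at 37C. Beta-lactamase reporter read by FRET substrate fluorescence after 2 hours at room temperature.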

[16] = qHTS assay to identify small molecule antagonists of the estrogen receptor beta (ER-beta) signaling pathway - cell viability counter screen (AID 1259382); note: nearly all actives have a fitted effect of over 55% in size; note: potency is the fitted concentration of half-maximal effect
How it was run: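 Luminescent ATP read-out (CellTiter-Glo, 30 min, RT) taken in the same wells as the bla reporter assay. HEK293T ER-beta-UAS-bla cells in 2% charcoal-stripped FBS were exposed to compounds with 1nM E2 for 16 hr at 37C.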

[17] = qHTS assay to identify small molecule agonists or antagonists of the thyroid stimulating hormone receptor (TSHR) signaling pathway - wild type cell line counter screen (AID 1259384; calls by dose curve)
How it was run: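 Wild-type Hek293 cells, 800/well, 18 h at 37C, then compound with Ro20-1724 for 30 min RT. cAMP by HTRF (cAMP-d2/anti-cAMP cryptate), 1 h RT, fluorescence read. 15 concentrations, triplicates.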

[18] = target: Thyrotropin receptor (Homo sapiens) (UniProt P16473); test: qHTS assay to identify small molecule antagonists of the thyroid stimulating hormone receptor (TSHR) signaling pathway (AID 1259385; calls by dose curve; note: nearly all actives have a fitted effect of over 20% in size)
Sequence of Thyrotropin receptor (Homo sapiens) (P16473 whole entry, looked up): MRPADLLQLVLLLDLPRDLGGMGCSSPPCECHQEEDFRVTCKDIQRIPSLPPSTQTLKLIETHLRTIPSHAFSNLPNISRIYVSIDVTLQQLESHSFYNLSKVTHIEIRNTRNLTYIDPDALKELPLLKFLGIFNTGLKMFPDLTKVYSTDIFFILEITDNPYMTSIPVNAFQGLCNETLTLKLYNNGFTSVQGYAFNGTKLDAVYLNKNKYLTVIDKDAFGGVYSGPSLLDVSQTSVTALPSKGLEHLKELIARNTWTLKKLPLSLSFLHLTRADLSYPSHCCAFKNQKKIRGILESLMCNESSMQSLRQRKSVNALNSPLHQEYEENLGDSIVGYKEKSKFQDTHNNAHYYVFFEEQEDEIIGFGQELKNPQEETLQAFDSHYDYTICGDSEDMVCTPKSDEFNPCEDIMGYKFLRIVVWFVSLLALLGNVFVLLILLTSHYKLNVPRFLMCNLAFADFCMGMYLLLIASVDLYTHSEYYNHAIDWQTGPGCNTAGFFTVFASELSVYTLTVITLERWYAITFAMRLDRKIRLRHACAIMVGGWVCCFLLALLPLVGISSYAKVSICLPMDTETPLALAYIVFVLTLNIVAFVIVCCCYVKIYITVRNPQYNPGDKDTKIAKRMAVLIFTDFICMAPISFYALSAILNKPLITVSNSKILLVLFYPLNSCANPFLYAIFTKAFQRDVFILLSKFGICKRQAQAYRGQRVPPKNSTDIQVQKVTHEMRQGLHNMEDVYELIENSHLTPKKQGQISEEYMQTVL
How it was run: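 TSHR-HEK293 cells (800/well) plated 18 h, then compounds with Ro20-1724 and TSH at 1.5 ng/mL final, 30 min at room temperature. cAMP quantified by HTRF (cAMP-d2/anti-cAMP-cryptate, 1 h); 15 concentrations in triplicate.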

[19] = qHTS assay to identify small molecule phospholipidosis (PLD) inducers (AID 1259344; active = well fitted curve in the direction sought with a large enough effect; an effect the other way counts as inactive or inconclusive; note: potency is the fitted concentration of half-maximal effect)
How it was run: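 Read-out is LipidTOX Red fluorescence (ex 595/em 615) imaged in HepG2 cells after 24 h compound exposure at 37 C, with Hoechst nuclear counterstain (ex 352/em 461) allowing per-cell normalisation.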

[20] = target: Estrogen receptor (Homo sapiens) (UniProt P03372); test: qHTS assay to identify small molecule agonists of the estrogen receptor alpha (ER-alpha) signaling pathway in the presence of an antagonist (AID 1259383; calls by dose curve; note: top concentration of the series differs between compounds; nearly all actives have a fitted effect of over 15% in size)
How it was run: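 Luciferase luminescence (ONE-Glo, 30min at room temperature) measured in VM7Luc4E2 cells after 22hr compound exposure at 15 concentrations, with 10.0nM ICI-182,780 final present; cells express endogenous ER-alpha and carry four EREs upstream of luciferase.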

Measured: Potency

Nc1ccc(NC(=O)c2ccc(N)cc2)cc1
active: [5] 27.3 µM | [12] 54.5 µM
not listed: [14] | [15] | [16] | [17] | [18] | [19] | [20]
inactive: all other assays above

CCc1ccc(C)cc1
not listed: [4] | [8] | [17] | [18] | [19] | [20]
inactive: all other assays above

CNS(=O)(=O)c1cc(C(=O)N2CCC(CCN3C4CCC3CC(n3c(C)nc5ccccc53)C4)(c3cccc(F)c3)CC2)c(Cl)cc1F (configuration not stated)
inactive: [1] | [2] | [5] | [6] | [13] | [17] | [18]
active: [3] 24.3 µM | [10] 15.4 µM | [12] 5.45 µM | [16] 7.7 µM

COc1cc(C(C)=O)ccc1OCCCN1CCC(c2noc3cc(F)ccc23)CC1
active: [19] 1 µM
not listed: [3] | [10] | [12] | [13] | [14] | [15] | [16] | [18]
inactive: all other assays above

CN=C(N)NC(=O)Nc1c(C)cccc1C
not listed: [3] | [13] | [14] | [15]
inactive: all other assays above

CNc1c2c(nn1C)CCCC2
not listed: [3] | [13] | [14] | [20]
inactive: all other assays above

Nc1ccc(F)cc1
not listed: [13] | [14] | [15] | [17] | [18] | [19] | [20]
inactive: all other assays above

CCCCCCCCCCCCCC(=O)OCC(O)CO (configuration not stated)
not listed: [4] | [15] | [19] | [20]
inactive: all other assays above

C[C@@H]1C[C@H]2[C@@H]3CCC4=CC(=O)C=C[C@]4(C)[C@@]3(F)[C@@H](O)C[C@]2(C)[C@@]1(O)C(=O)COP(=O)(O)O
not listed: [3] | [10] | [13] | [15]
inactive: all other assays above

— PubChem BioAssay (Tox21)
